Assay results from PubChem BioAssay (NCI).
This is part of a sample that, as a whole, favours compounds with a hit. Of some 83,000 tested, about 20% had one in any assay.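 Single-concentration screen, 48 h exposure, 96-well plates. Endpoint: percent growth. Below 10 = active.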 A number with no mark means an inactive call. Active and inactive are the calls of the source.

What was measured:
Experiment in all cases: NCI-60 one-dose screen, 48 h (100 = growth as untreated, 0 = no growth, -100 = all killed)
SR leukemia = conditions: 10 µM unless noted
RPMI-8226 leukemia = conditions: 10 µM unless noted
OVCAR-8 ovarian = conditions: 10 µM unless noted
OVCAR-5 ovarian = conditions: 10 µM unless noted
OVCAR-4 ovarian = conditions: 10 µM
SK-OV-3 ovarian = conditions: 10 µM unless noted
IGROV1 ovarian = conditions: 10 µM unless noted
OVCAR-3 ovarian = conditions: 10 µM unless noted
HS 578T breast = conditions: 10 µM unless noted
NCI/ADR-RES ovarian = conditions: 10 µM unless noted

Structure (SMILES) | growth (SR leukemia) | growth (RPMI-8226 leukemia) | growth (OVCAR-8 ovarian) | growth (OVCAR-5 ovarian) | growth (OVCAR-4 ovarian) | growth (SK-OV-3 ovarian) | growth (IGROV1 ovarian) | growth (OVCAR-3 ovarian) | growth (HS 578T breast) | growth (NCI/ADR-RES ovarian)
CC(C)[C@H]1COC(=O)N1[C@@H]1C(=O)N([C@@H](CCC(=O)N2CCN(C3CCCC3)CC2)C(=O)N[C@@H]2CCCc3ccccc32)[C@@H]1/C=C/c1cccc(Cl)c1 | 19.2% | 22.2% | 74.5% | 105% | 68.3% | 88.1% | 48.4% | 69% | 64.3% | 64.1%
COC(=O)[C@@H](NC(=O)NC(=O)NC(=O)CI)C(C)C | -46.6% (active) | 74.5% | 90.9% | 90.9% | 72.7% | 80.9% | 101% | 7.92% (active) | 86.8% | 101%
CCCCC(CCCCCC(CCCC)C1NC(C)Cc2cc(OC)c(OC)cc21)C1NC(C)Cc2cc(OC)c(OC)cc21 (stereo not given) | -79.2% (active) | -48.3% (active) | -74.3% (active) | -96.4% (active) | -90.1% (active) | -87.3% (active) | -34.8% (active) | -94.2% (active) | -38.6% (active) | -88.3% (active)
COc1cc(-c2nc(SCCC(C)C)nc(Nc3ccccc3)c2C#N)cc(OC)c1OC | 79.8% | 92.2% | 97.7% | 99.4% | 88.3% | 107% | 100% | 103% | -8.69% (active) | 95.5%
Cc1ccc2c(c1)/C(=N\N=C/c1cn(C(C)C)c3ccccc13)C(=O)N2 | -9.77% (active) | 0.866% (active) | 54.5% | 70.2% | 37.7% | 89.2% | 48.1% | -2.36% (active) | 73.9% | 79%
c1ccc(-c2n[nH]c(-c3ccccn3)n2)nc1 | 127% | 104% | 107% | 100% | 103% | 108% | 116% | 144% | 139% | 90.4%
CS(=O)(=O)c1cccnn1 | 167% | 97% | 106% | 81.1% | 80.9% | 116% | 78% | 103% | 89.2% | 96%
Clc1ccccc1/C=N\Nc1ccccn1 | 90.5% | 93.1% | 90.1% | 104% | 68% | 84.1% | 64% | 94.1% | 99.4% | 91.1%
CCNc1cc2c(cc1Br)-c1ccccc1C2=O | 91.6% | 100% | 90.1% | 115% | 92.5% | 90.4% | 82% | 91.8% | 96.8% | 96%
C[C@@H](NC(=O)[C@@H](CC(=O)N1CCC(N2CCCCC2)CC1)N1C(=O)[C@@H](N2C(=O)OC[C@@H]2c2ccccc2)[C@H]1/C=C/c1cccc(Cl)c1)c1ccccc1 | -22.4% (active) | 54.7% | 86.8% | 115% | 78.6% | 86.7% | 86% | 74.4% | 63.2% | 98%
O=C(CSc1nc2ccc([N+](=O)[O-])cc2[nH]1)Nc1ccc(F)c(Cl)c1 | 5.97% (active) | -22.3% (active) | 15.5% | 50.9% | 2.64% (active) | 21.4% | 36.1% | 16.5% | 20.3% | 22.4%
OC(c1ccc(Cl)cc1)(c1ccc(Cl)cc1)C(O)(c1ccc(Cl)cc1)c1ccc(Cl)cc1 | 25.9% | 30.8% | 56.8% | 71.7% | 44.8% | 35.9% | 19.6% | 40.7% | 68.6% | 48.5%
O=C1COCCN1c1ccc(NCc2cn(Cc3cccc4ccccc34)c3ccccc23)cc1 | 74.5% | 82.1% | 83.4% | 41.7% | 69.8% | 62% | 27.2% | 87.9% | 84.3% | 78.2%
COc1cc2c(cc1OC(C)=O)C(=O)CCCC2 | 121% | 109% | 98.3% | 103% | 95.1% | 117% | 78.8% | 114% | 84.3% | 97.7%
CC(C)CCSC1=CC(=O)c2ccccc2C1=O | 6.01% (active) | -62.3% (active) | 56.4% | 112% | -50.6% (active) | 104% | -35.3% (active) | -57.5% (active) | 74% | 76.3%
COc1ccc(C(=O)CCC(=O)O)cc1 | 99.7% | 87.3% | 71.4% | 88.3% | 64.8% | 115% | 96.8% | 79% | 105% | 83.6%
Nc1nc(Nc2ccccc2)c2ncn(Cc3cc4c(cc3Br)OCO4)c2n1 | 10.5% | 9.96% (active) | 6.21% (active) | 32.1% | 40.6% | 11.5% | 37.5% | 2.58% (active) | 34.1% | 8.6% (active)
COc1ccc2c(c1)C(C)Cc1c(Cl)nc(C)nc1N2C (stereo not given) | 14.6% | 29.4% | 24.2% | 56.2% | 54.9% | 19.1% | 55.7% | 6.18% (active) | 27.3% | 4.74% (active)
CN(C)C(=S)Sc1ccc([N+](=O)[O-])cc1[N+](=O)[O-] | 7.64% (active) | 27.7% | 18.7% | 72.9% | 20.8% | 93.1% | 1.54% (active) | 1.07% (active) | 97.5% | 40.8%
COc1ccc(C(C(=O)O)c2ccc(OC)cc2)cc1 | 106% | 111% | 113% | 108% | 103% | 116% | 118% | 101% | 129% | 117%
O=C(CSc1nccc(Nc2ccc(S(=O)(=O)Nc3ccccn3)cc2)n1)c1ccc(Cl)cc1 | 75.5% | 71.3% | 84.2% | 111% | 80.2% | 95.4% | 77.9% | 95.8% | 89.1% | 103%
O=S(=O)(NCCNc1nccc(-c2c(-c3cccc(F)c3)nc3occn23)n1)c1ccc(C(F)(F)F)cc1 | 88.3% | 75.5% | 87.5% | 102% | 87.6% | 79.5% | 77% | 99.1% | 74.3% | 95.5%
O=C(CSc1nc2ccc([N+](=O)[O-])cc2[nH]1)Nc1cccc(Cl)c1 | 12.7% | -19.6% (active) | 18.7% | 61.4% | 2.46% (active) | 29.4% | 37.9% | 19% | 38.3% | 25.4%
CC(C)C1=NOC(=O)C1=Cc1cn(-c2cccnc2)nc1-c1ccccc1 | -22.5% (active) | -16.6% (active) | 89.9% | 100% | 103% | 104% | 102% | 108% | 106% | 110%
COCCCNc1nc(NC(=O)c2cc(Br)cc(C(F)(F)F)c2)cc(-c2cccnc2)n1 | 83.4% | 65.6% | 87.5% | 100% | 92.3% | 92.2% | 91.3% | 109% | 83% | 99.5%
